Screening results as filed in PubChem BioAssay.
SNCA viab count: reduces viability of HEK-293 SNCA reporter cells; Potency, µM (series often up to 57.1 µM), for inactives: at the top dose activity change, negative = cytotoxicity, actives largely listed as cytotoxic; AID 1671193; 150,000 tested, 0.12% active; HEK-293-SNCA-luc viability, GF-AFC fluorescence, 24 h;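 also: potency is read from the fitted curve at half-maximal effect; 0% = DMSO-treated cells and -100% = medium-only wells without cells; nearly all actives have a fitted effect of over 30% in size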
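Cytotoxicity counterscreen: after 24 h compound treatment of genome-edited SNCA-luciferase HEK-293 cells, live-cell protease substrate GF-AFC read by fluorescence after 30 min; activity scaled between DMSO (0%) and medium-only (-100%), curves Hill-fitted.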
SNCA expr inh: reduces expression of the alpha-synuclein gene; HEK-293 SNCA-luciferase knock-in, luminescence, 24 h; Potency, µM (highest dose often 57.2 µM), for the others: at the top dose activity change, negative = inhibition, most hits filed as inhibitors; 140,000 tested, 0.17% active;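 also: potency is read from the fitted curve at half-maximal effect; plate controls were DMSO cells for no effect and cell-free wells for full effect; nearly all actives have a fitted effect of over 45% in size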
IP6K1 inh: inhibitors of human IP6K1 | 140,000 tested, 0.81% active | IP6K1 kinase, ADP-Glo luminescence, 2 h; active compounds read low | Q92551 | activity change, % (series mostly up to about 58 µM); in the data active = activity change below about -25%; also: % is scaled to controls: 0 for no effect and ±100 for the full control effect
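ADP-Glo luminescence measures ADP made by human IP6K1 during a 2 h RT reaction with ATP/IP6 (mix at 1.3 mM/130 uM); top library doses 57.5 and 19.1 uM final.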
KDM5B inhibitor: blocks human KDM5B histone demethylase activity; Q9UGL1; KDM5B demethylase, FDH-coupled NADH fluorescence (FDH is formaldehyde dehydrogenase); Potency, µM (highest dose often 57.7 µM), usual class: inhibitors; 220,000 tested, 2.6% active; AID 1347165; also: potency is read from the fitted curve at half-maximal effect; 0% is about no effect; nearly all actives have a fitted effect of over 70% in size
Target sequence (Q9UGL1 whole entry, looked up): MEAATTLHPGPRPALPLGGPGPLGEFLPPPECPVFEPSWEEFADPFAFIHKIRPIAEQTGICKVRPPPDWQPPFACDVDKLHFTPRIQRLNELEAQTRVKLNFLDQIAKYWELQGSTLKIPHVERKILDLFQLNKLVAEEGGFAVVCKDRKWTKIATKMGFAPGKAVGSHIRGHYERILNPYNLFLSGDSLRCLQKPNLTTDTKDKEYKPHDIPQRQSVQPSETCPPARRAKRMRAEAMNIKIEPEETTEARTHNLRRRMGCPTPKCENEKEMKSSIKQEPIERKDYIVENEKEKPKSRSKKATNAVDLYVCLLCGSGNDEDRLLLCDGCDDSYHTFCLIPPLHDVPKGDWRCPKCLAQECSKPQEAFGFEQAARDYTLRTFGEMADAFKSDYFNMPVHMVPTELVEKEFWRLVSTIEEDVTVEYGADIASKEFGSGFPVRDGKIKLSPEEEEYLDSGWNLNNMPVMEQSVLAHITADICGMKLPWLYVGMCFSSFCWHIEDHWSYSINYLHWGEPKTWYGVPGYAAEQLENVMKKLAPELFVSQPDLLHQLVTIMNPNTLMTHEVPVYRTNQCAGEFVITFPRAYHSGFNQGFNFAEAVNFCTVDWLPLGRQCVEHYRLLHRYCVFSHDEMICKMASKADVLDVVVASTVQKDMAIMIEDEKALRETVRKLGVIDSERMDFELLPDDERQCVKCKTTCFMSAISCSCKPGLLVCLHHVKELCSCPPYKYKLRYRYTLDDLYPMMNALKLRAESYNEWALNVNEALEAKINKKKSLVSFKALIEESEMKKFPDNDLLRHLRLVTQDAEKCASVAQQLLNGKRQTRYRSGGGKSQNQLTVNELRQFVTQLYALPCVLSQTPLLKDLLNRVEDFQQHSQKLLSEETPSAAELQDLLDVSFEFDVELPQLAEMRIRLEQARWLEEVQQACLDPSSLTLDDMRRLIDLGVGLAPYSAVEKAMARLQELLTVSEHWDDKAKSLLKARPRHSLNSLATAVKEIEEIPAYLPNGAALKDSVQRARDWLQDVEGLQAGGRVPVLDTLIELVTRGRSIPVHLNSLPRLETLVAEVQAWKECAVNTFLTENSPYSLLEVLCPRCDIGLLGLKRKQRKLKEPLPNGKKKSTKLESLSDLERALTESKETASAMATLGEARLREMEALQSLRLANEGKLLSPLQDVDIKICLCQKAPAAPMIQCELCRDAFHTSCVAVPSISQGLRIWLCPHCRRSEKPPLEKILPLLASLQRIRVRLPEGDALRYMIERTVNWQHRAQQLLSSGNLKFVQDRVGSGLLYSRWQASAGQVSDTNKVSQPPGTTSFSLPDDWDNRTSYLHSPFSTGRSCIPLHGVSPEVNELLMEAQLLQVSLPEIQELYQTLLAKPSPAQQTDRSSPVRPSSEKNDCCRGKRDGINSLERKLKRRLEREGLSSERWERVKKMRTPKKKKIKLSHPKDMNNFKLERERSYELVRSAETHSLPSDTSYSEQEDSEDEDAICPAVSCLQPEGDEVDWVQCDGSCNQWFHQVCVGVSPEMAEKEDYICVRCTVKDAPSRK
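KDM5BΔAP (200 nM final) in 50 mM HEPES pH 7.5, 0.01% Tween-20 was preincubated 10 min at RT with compound over a concentration range. Substrate mix (H3K4me3 12.5 µM, α-KG 25 µM, Fe²⁺, ascorbate, NAD⁺, FDH) was added, and NADH fluorescence change over 30 min gave dose-response curves.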
* marks the source's active call; other numbers are inactive results; i = inactive; u = inconclusive; x = not tested or not shown; ! = not active in a repeat; [ ] = remark or other dose. The list is not random: actives were taken first. Their share in the collection is about 2.8%. Unless noted, calls follow the shape of the dose curve; as a rule, active = well fitted curve in the direction sought with a large enough effect; inconclusive = small, poorly fitted or top-dose-only effect, or another doubt; inactive = no such curve, though single readings can be large; an effect the other way counts as inactive or inconclusive.

SMILES	SNCA viab count	SNCA expr inh	IP6K1 inh	KDM5B inhibitor
COCCn1cnc2ccc(N3CCCC3)nc2c1=O	5%[87.6 µM]	-20%[87.6 µM]	7	32µM*
Cc1ccc(C#N)c(NCc2cccnc2N2CCN(c3ccccn3)CC2)n1	-15%	-13%	14	28µM*
CCCNC(=S)Nc1ccc(Cl)c(Cl)c1	x	x	x	i
CC1=C(CO)C(=O)O[C@@H]([C@@H](C)[C@H]2CC[C@H]3[C@@H]4C[C@H]5O[C@]56[C@@H](O)C=CC(=O)[C@]6(C)[C@@H]4CC[C@]23C)C1	6.8µM*	3µM*	x	x
C[C@@H](NC(=O)NC(C)(C)C)c1onc(-c2ccc(F)cc2)c1C(=O)O	-2%[87.6 µM]	u	19	i
CCc1noc(-c2cccn3c(CNC(=O)Cc4ccccc4C)nnc23)n1	-3%	-16%	34	25µM*
COCCOc1ncccc1-c1noc([C@@H]2CCCN2Cc2ccc(C(=O)O)cc2)n1	-2%[87.6 µM]	-5%[87.6 µM]	-2	u
COc1cccc(CN2C(=O)CCCCC2C(=O)N2CCN(c3ccccn3)CC2)c1 (configuration not stated)	-20%	-13%	-10	x
CCc1noc(-c2cccn3c(CNC(=O)c4cccc(F)c4)nnc23)n1	2%	4%	40	22µM*
COCCNC(=O)c1ccc2c(c1)N(C)C(CC(=O)NC1CCOCC1)CO2 (configuration not stated)	6%	4%	-3	32µM*
CCCC(=O)Nc1ccc(-c2csc(NC(=O)c3ccc4c(c3)nnn4CC)n2)cc1	x	x	x	i
CNc1ncncc1-c1nc(-c2ccccc2)no1	-3%	51%	-6	28µM*
Cc1ccc(COc2ccc(CNC(C)C)cc2)cc1	x	x	x	i
CC(C)S(=O)(=O)c1oc(-c2ccc(F)cc2)nc1S(=O)(=O)c1ccccc1	2.5µM*	u	-2	u
Cc1cc(C(=O)N[C@H](C)c2c(-c3ccc(Cl)cc3)noc2C(=O)O)c(C)o1	20%[87.6 µM]	7%[87.6 µM]	-11	28µM*
C#CCNC(=O)C1CCCN(c2nccc(Nc3ccccc3F)n2)C1 (configuration not stated)	9%[12.5 µM]	u	11	x
CCOc1ccc(N2C(=O)c3n[nH]c(-c4ccco4)c3C2c2cccnc2)cc1 (configuration not stated)	x	x	x	i
CN1Cc2ccc(NCc3ccccc3)nc2C(C)(C(=O)NCc2cccs2)C1 (configuration not stated)	-17%[87.6 µM]	-28%[87.6 µM]	-6	u
Cc1ccc(-c2ccc3nnc(CNC(=O)c4ccoc4)n3n2)cc1C	1%	31%	-2	16µM*
COc1ccc(Nc2ncc(-c3cnn(C)c3)c3c2OCC3)cc1	2%[87.6 µM]	80%[87.6 µM]	-18	35µM*
CCOCC(=O)N[C@@H]1CN(c2ncccn2)C[C@H]1CO	4%	2%	-5	u
Cc1cc2nn(CC(=O)N3CCC(C)CC3)c(=O)n2c(N2CCc3ccccc3C2)n1	x	x	x	i
CCc1noc(-c2ccn3c(CNC(=O)c4cccc(OC)c4)nnc3c2)n1	3%	-10%	20	28µM*
Cn1cccc1C(=O)N1CCc2nc3cc[nH]n3c(=O)c2C1	15%	-3%	11	32µM*
Cn1ccc2c(C(=O)NCc3cccnc3)nc(-c3ccccc3C#N)cc21	-19%[87.6 µM]	16%[87.6 µM]	-7	13µM*
SMILES	SNCA viab count	SNCA expr inh	IP6K1 inh	KDM5B inhibitor
Cn1cccc1C(=O)N[C@@H]1CN(c2ncccn2)C[C@H]1CO	6%	8%	7	u
COc1cc(F)ccc1-c1ccc2c(n1)c(=O)ncn2Cc1ccccc1	-8%[87.6 µM]	-2%[87.6 µM]	-6	35µM*
Cc1cccc(NC(=O)CN2C(=O)C(c3ccccc3)=NC23CCCC3)c1C	-17%[12.5 µM]	16µM*	11	i
COc1ccc(C(=O)Nc2ccc(-c3noc([C@@H]4CCCN4Cc4ccc(Cl)cc4)n3)cn2)cc1	-4%	-5%	-11	32µM*
CCCCn1c(=O)[nH]c(=O)c2c1nc(CNc1ccc(C)c(F)c1)n2CCC(C)C	x	x	x	i
CCN1C(=O)C2(CCN(S(=O)(=O)c3ccc(F)c(C)c3)CC2)c2ccccc21	-13%	-25%	-15	i
O=C(NCc1ccc(Cl)cc1)c1noc(-c2ccc3c(c2)OCO3)n1	-3%	52%	-3	u
Cc1ccsc1C(=O)N1CCc2c(nc3cc[nH]n3c2=O)C1	-3%	3%	24	32µM*
CSc1ccc(C(C)NC(=O)c2ccc(F)cc2)cc1 (configuration not stated)	x	x	x	i
Cn1c(=O)c2ccnn2c2ccc(C(=O)NCC3CCN(Cc4ccccc4F)CC3)cc21	3%	-6%	6	32µM*
Cc1ccc(C(=O)N2CCCN(Cc3ccncc3)C(c3ccccc3)CC(=O)NCC2)s1 (configuration not stated)	4%	18%	12	u
COCc1ccc2c(c1)c(OC(C)(C)C(=O)N1CCOCC1)nn2Cc1cccc(OC)c1	1%	17%	0	u
N#Cc1ccc(CN2CCn3c(nnc3C3CCCNC3)C2)cc1 (configuration not stated)	-24%	u	3	20µM*
O=C(/C(=C\c1ccc(Br)cc1)c1nc2ccccc2o1)c1ccccc1	x	x	x	i
Cc1cc(C)cc(C(=O)NC(Cc2ccccc2)C(=O)N2CCN(c3ccccn3)CC2)c1 (configuration not stated)	-1%	2%	10	25µM*
CC(C)c1noc(-c2ccn3c(CNC(=O)c4ccc(F)cc4Cl)nnc3c2)n1	7%	10%	5	28µM*
CC(C)NC(=O)c1csc(-c2cccc(OC(C)C)c2)n1	-6%	1%	20	u
CCCCCCOc1cc2c(cc1N(C)c1ncc(C(=O)O)cn1)C(C)(C)CCC2(C)C	u	x	-14	x
COc1ccc(-c2nnc3ccc(N4CCCC4)nn23)nc1	-17%[87.6 µM]	-29%[87.6 µM]	-12	i
Cc1cn2nc(-c3nc(C4CCCN(C(=O)c5sccc5C)C4)no3)cc2c(=O)[nH]1 (configuration not stated)	-9%	-22%	10	25µM*
COc1ccc(C)cc1CN(C)C(=O)Cc1n[nH]c(=O)c2ccccc12	x	x	x	i
Cc1noc(C)c1-c1cc2c(c(-c3cnn(C)c3)c1)C(=O)N(C)C2	-6%[87.6 µM]	58%[87.6 µM]	12	40µM*
CCc1ccc(C(=O)N2CCCC(c3noc(-c4cc5c(=O)[nH]c(C)cn5n4)n3)C2)cc1 (configuration not stated)	-18%	5%	2	25µM*
O=C(Nc1ccc(Cl)cc1)c1nc2c(o1)CCN(Cc1ccc3cn[nH]c3c1)CC2	u	-30%[87.6 µM]	2	35µM*
CCC(=O)N1CCN(c2ccc(Cl)cc2NC(=O)c2ccccc2Br)CC1	x	x	x	i
Cn1c(C(=O)NCCc2cnc[nH]2)nc2nc(-c3ccccc3)c(Cl)cc21	-2%[87.6 µM]	5%[87.6 µM]	12	35µM*
COc1cc(F)cc(-c2cccc(CCOc3cnc4c(ccn4CC(=O)O)c3)c2)c1	-1%[87.6 µM]	-11%[87.6 µM]	-10	32µM*
NC1CCN(Cc2ccc(C(=O)NCc3ccc(S(N)(=O)=O)cc3)c(=O)[nH]2)C1 (configuration not stated)	-9%	-14%	5	22µM*
COc1cccc(Nc2nc(-c3ccc(CNC(C)=O)cc3)cs2)c1	x	x	x	i
C1=C(c2nc(-c3ccncc3)cc3c2ccn3Cc2cccnc2)CCOC1	9%[87.6 µM]	-10%[87.6 µM]	-19	u
